High-throughput results (PubChem BioAssay)
The list is not random: actives were taken first. Their share in the collection is about 3.7%.
HepG2 viability = counter-screen for TGF-b inhibitors: cytotoxicity in HepG2 cells. HepG2 CAGA-GFP viability, ATP luminescence, 18 h. Potency, µM (top dose mostly 46.1 µM), actives largely listed as cytotoxic. hit rate 0.76% among 410,000. AID 588856
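CellTiter-Glo luminescence gave cytotoxicity after 18 hours at 37 degrees C. The cells were HepG2 CAGA-GFP in 1% FBS DMEM, stimulated with 500 pg/mL TGF-beta after compound addition. %Activity was normalised to no-cell wells (complete cell-killing) and DMSO (no toxicity), and curves were fitted and classified.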
ATXN viability = viability counter-screen for ATXN expression inhibitors; hit rate 0.49% among 400,000; Potency, µM (top dose mostly 56.7 µM), hits mostly cytotoxic; S2 cells (HEK-293 line with an ATXN2-luciferase reporter) viability, CellTiter-Fluor protease fluorescence, 24 h; further: nearly all actives have a fitted effect of over 40% in size
ATXN2 expr inh = reduces ATXN2 reporter expression in HEK-293 cells | Potency, µM (highest dose often 57 µM), actives largely listed as inhibitors | HEK-293 ATXN2-luciferase reporter, luminescence, 24 h | hit rate 0.72% among 360,000; further: nearly all actives have a fitted effect of over 55% in size
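qHTS (up to 57 uM final) was run with 24 h compound exposure of reporter cells at 37 °C. Each well was multiplexed: SteadyGlo luminescence measured ATXN2-luciferase expression after a fluorogenic Gly-Phe-AFC viability readout (25 uM final).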
GLP-1R agonist = GLP-1 receptor (human) agonism | P43220 | HEK293 GLP-1R CRE-luciferase, luminescence, 4-6 h; cells express a hypersensitive GLP-1R form | Potency, µM (doses to about 45.6 µM), usual class: activators | hit rate 0.007% among 380,000
Target sequence (P43220 whole entry, looked up): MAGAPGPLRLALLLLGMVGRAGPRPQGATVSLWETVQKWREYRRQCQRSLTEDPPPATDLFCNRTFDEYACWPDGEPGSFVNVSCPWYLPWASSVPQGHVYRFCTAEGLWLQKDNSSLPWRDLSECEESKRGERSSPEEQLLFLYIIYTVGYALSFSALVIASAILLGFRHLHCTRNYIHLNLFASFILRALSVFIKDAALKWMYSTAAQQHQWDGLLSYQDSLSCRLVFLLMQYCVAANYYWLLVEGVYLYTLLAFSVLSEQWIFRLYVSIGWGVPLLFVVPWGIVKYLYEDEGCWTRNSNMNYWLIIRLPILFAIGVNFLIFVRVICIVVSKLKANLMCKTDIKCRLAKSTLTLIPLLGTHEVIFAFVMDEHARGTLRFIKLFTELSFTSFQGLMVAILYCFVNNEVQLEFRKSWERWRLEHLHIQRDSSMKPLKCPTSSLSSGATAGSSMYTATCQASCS
TGFb SMAD3 inh = blocks TGF-b signaling; Potency, µM (series often up to 46.1 µM), most hits filed as inhibitors; AID 588855; hit rate 1.2% among 410,000; HepG2 CAGA-GFP TGF-b/SMAD3 reporter, GFP fluorescence, 18 h; TGF-beta stimulated, 500 pg/mL final; further: nearly all actives have a fitted effect of over 65% in size
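Per well, imaged GFP fluorescence of HEPG2 CAGA-GFP cells gives the signal; cells get compound, then TGF-beta (500 pg/mL final), 18 h at 37 degrees C; %Activity versus -TGF-beta and +DMSO controls.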
GLP-1R inv ag = inverse agonists of human GLP-1 receptor; P43220; HEK293 GLP-1R CRE-luciferase, luminescence, 24 h; GLP-1R form is constitutively active; Potency, µM (titrated, usually from 38.3 µM), hits mostly inhibitors; hit rate 1.6% among 410,000; further: nearly all actives have a fitted effect of over 55% in size
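HEK293 cells stably co-expressing a cAMP-responsive luciferase reporter and constitutively active GLP-1R were seeded, incubated 12 h, then exposed to compounds for 24 h at 37 C. Luminescence was read 12 min after detection reagent; inverse agonists lower signal.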
Large screens that a line does not name were inactive; ! = a repeat was not active. The call rests on the fitted dose curve; in most records, active means well fitted curve in the direction sought with a large enough effect; inconclusive means small, poorly fitted or top-dose-only effect, or another doubt; inactive means no such curve, though single readings can be large; an effect the other way counts as inactive or inconclusive.

Cc1cccc(N(CC(=O)Nc2ccccc2C(F)(F)F)S(=O)(=O)c2ccccc2)c1C	GLP-1R inv ag 11.2µM
CCC1(c2ccccc2)SC(N)=NC1=O (stereo not drawn)	TGFb SMAD3 inh inconclusive
CCOC(=O)c1c(C)n(-c2ccc(C)cc2)c2ccc(OCC(O)CN3CCN(C)CC3)cc12 (stereo not drawn)	TGFb SMAD3 inh inconclusive, GLP-1R inv ag 5µM
CCCNC(=O)C1(C)CCN(CCC(=O)c2ccc(Br)cc2)C1 (stereo not drawn)	TGFb SMAD3 inh inconclusive
CCC1(c2ccccc2)SCC(c2ccccc2)=NC1=O (stereo not drawn)	GLP-1R inv ag 3.16µM
Cc1cccc(S(=O)(=O)N(CC(=O)Nc2ccccc2C)Cc2ccco2)c1	GLP-1R inv ag 8.91µM
Cc1cc(C)n(CC(O)Cn2ccc3ccccc32)n1 (stereo not drawn)	none
O=C(CN1C(=O)COc2ccc(S(=O)(=O)N3CCCCCC3)cc21)NCc1ccc(Cl)cc1	TGFb SMAD3 inh 10µM, GLP-1R inv ag inconclusive (no result: ATXN viability, ATXN2 expr inh, GLP-1R agonist)
CCN1C[C@@H]2[C@@H]3C(=O)N(Cc4ccccc4)C(=O)[C@@H]3[C@](Cc3ccccc3)(C1=O)N2C(=O)c1ccc(C(C)(C)C)cc1	ATXN viability 32µM, ATXN2 expr inh inconclusive
Cc1cc(C(=O)OC(C)C(=O)Nc2nc(-c3ccccc3)cs2)c(C)o1 (stereo not drawn)	TGFb SMAD3 inh inconclusive, GLP-1R inv ag 10µM
COc1ccc(C(=O)c2ccc(Cl)cc2)c2ccccc12	GLP-1R inv ag 10µM
CCC1CCCCN1CCCNC(=O)C1CCN(Cc2nc(-c3ccc(Cl)cc3)oc2C)CC1 (stereo not drawn)	ATXN viability inconclusive, TGFb SMAD3 inh inconclusive, GLP-1R inv ag 12.6µM (no result: ATXN2 expr inh)
CC(C)CC(c1nnnn1Cc1ccco1)N1CCN(c2cccc(Cl)c2)CC1 (stereo not drawn)	GLP-1R inv ag 10µM
CNC(=O)OCc1nc(SSC(C)(C)C)n(C)c1COC(=O)NC	ATXN2 expr inh inconclusive, TGFb SMAD3 inh 11.2µM, GLP-1R inv ag inconclusive (no result: ATXN viability)
O=S(=O)(Nc1ccc(C(F)(F)F)cc1)c1ccc2c(c1)OCCO2	TGFb SMAD3 inh inconclusive, GLP-1R inv ag inconclusive
Cc1cnc2ccccc2c1/C=C/c1ccc(N)cc1	none (no result: ATXN viability, ATXN2 expr inh, GLP-1R agonist, GLP-1R inv ag)
CCN1CCc2c(sc(-n3cccc3)c2C(CCC(C)C)NC(=O)NCCC(=O)OC)C1 (stereo not drawn)	TGFb SMAD3 inh inconclusive (no result: ATXN viability, ATXN2 expr inh, GLP-1R agonist)
Brc1ccc2ncnc(NCc3ccccc3)c2c1	ATXN viability inconclusive, TGFb SMAD3 inh inconclusive, GLP-1R inv ag 1.41µM
CN(CC1CCCN(CCc2cccc(C(F)(F)F)c2)C1)C(=O)c1cc2ccccc2o1 (stereo not drawn)	ATXN viability inconclusive, TGFb SMAD3 inh 12.6µM, GLP-1R inv ag inconclusive (no result: ATXN2 expr inh)
Cc1[nH]n2c(=O)cc(-c3ccc(Cl)cc3)nc2c1-c1ccccc1	ATXN2 expr inh 3.55µM, TGFb SMAD3 inh 10µM, GLP-1R inv ag 2.82µM
Cc1ccccc1NC(=O)COC(=O)c1ccc(S(C)(=O)=O)c([N+](=O)[O-])c1	HepG2 viability 10µM!, TGFb SMAD3 inh 7.9µM, GLP-1R inv ag inconclusive
NC(=S)Cc1ccc(Cl)cc1Cl	none
Cc1ccccc1C(=O)NC(C)c1nnc2n1CCN(Cc1ccccc1F)CC2 (stereo not drawn)	none (no result: HepG2 viability, ATXN2 expr inh, GLP-1R agonist, TGFb SMAD3 inh, GLP-1R inv ag)
COc1cc(-c2nc(-c3ccc4c(c3)-c3ccccc3S4(=O)=O)c(-c3ccccc3)[nH]2)cc(OC)c1OC	TGFb SMAD3 inh inconclusive, GLP-1R inv ag 1.58µM
O=C(C1CC1)N1CC[C@@H](Cn2c(-c3ccc(-c4ccc5occc5c4)cc3)nc3cnccc32)C1	none (no result: HepG2 viability, ATXN viability, GLP-1R agonist, TGFb SMAD3 inh, GLP-1R inv ag)
Cn1c(=O)c2c(nc(NCc3ccco3)n2C)n(C)c1=O	none
O=C1OCCN1C(=O)[C@H]1[C@H](c2ccc([N+](=O)[O-])cc2)C(c2ccccc2)=NN1c1ccc(Br)cc1	TGFb SMAD3 inh inconclusive, GLP-1R inv ag 3.5µM
CCC(C)NC(=O)c1ccc2c(c1)N=C(C)c1cc(C)ccc1S2 (stereo not drawn)	ATXN viability inconclusive, TGFb SMAD3 inh 7.1µM, GLP-1R inv ag inconclusive
O=C(Nc1ccc(C(=O)N2CCC(O)(c3ccc(Cl)c(C(F)(F)F)c3)CC2)cc1)c1ccc(Br)o1	ATXN2 expr inh inconclusive, TGFb SMAD3 inh inconclusive, GLP-1R inv ag 10µM
N=C(N)SCc1ccc(Cl)cc1Cl	ATXN viability inconclusive, TGFb SMAD3 inh inconclusive, GLP-1R inv ag 7.1µM (no result: ATXN2 expr inh)
C(=C1c2ccccc2Oc2ccccc21)c1ccccc1	none (no result: ATXN viability, ATXN2 expr inh, GLP-1R agonist, GLP-1R inv ag)
CCOCCOC(=O)/C=C/c1ccc(OC)cc1	none (no result: HepG2 viability, GLP-1R agonist, TGFb SMAD3 inh, GLP-1R inv ag)
CC(=O)c1ccc(NC(=O)c2cnn3c2NC(=C2CC2)C=C3C(F)F)cc1	none (no result: ATXN viability, ATXN2 expr inh, GLP-1R agonist, GLP-1R inv ag)
Cc1nc(-c2ccc(S(=O)(=O)N3CCN(C4c5ccccc5-c5ccccc54)CC3)s2)cs1	GLP-1R inv ag inconclusive
O=C1OCC2=C1C(c1cccc(Cl)c1)CC(=O)N2c1ccc(C(F)(F)F)cc1 (stereo not drawn)	none
COCCNC(=O)C1(C)CCCN(CCC(=O)c2ccc(Br)cc2)C1 (stereo not drawn)	HepG2 viability 13µM, ATXN viability inconclusive, TGFb SMAD3 inh 16µM
Cc1c(N=Nc2ccc(O)cc2)c(=O)n(-c2ccccc2)n1C	ATXN viability inconclusive
CCOC(=O)c1c(C(F)(F)C(F)(F)C(F)(F)C(F)(F)F)n[nH]c1C	HepG2 viability 12.6µM, TGFb SMAD3 inh inconclusive, GLP-1R inv ag 10µM
